An excerpt weighted towards active compounds, which were near 27% of everything screened.
Cav3 T inh = human Cav3.2 channel inhibition, primary screen. O95180. Cav3.2-expressing cells, Fluo-4 calcium fluorescence FDSS; active compounds read low. AID 449739. 100,000 tested, 4% active. B-score at 10 µM;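 active means single-dose well whose peak fluorescence ratio is a statistical outlier from its plate by either plate-standardised score or position-corrected B-score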
CYP2C19 activ = activators of human cytochrome P450 2C19. P33261. recombinant CYP2C19, luciferin-H EGE luminescence; active compounds read high; 0 = fully inhibited enzyme, 1 = untreated enzyme. activation factor at 5 µM. 96,000 tested, under 10 active. AID 1025;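 active means activation factor of at least 2 at 5 µM in the primary screen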;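 further: 0 = wells with 2.5 mM tranylcypromine and 1 = vehicle-only wells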
CYP2C9 activ = CYP2C9 (human) activation | P11712 | recombinant CYP2C9, luciferin-H conversion, luminescence; active compounds read high; factor 1 = untreated enzyme, 0 = blocked | activation factor at 5 µM | 96,000 tested, 1.4% active | AID 1024;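 active means activation factor of 2 or more for CYP2C9 at a 5 µM dose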;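 further: 0 = sulfaphenazole-blocked wells and 1 = vehicle-only wells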
Target sequence (P11712 whole entry, looked up): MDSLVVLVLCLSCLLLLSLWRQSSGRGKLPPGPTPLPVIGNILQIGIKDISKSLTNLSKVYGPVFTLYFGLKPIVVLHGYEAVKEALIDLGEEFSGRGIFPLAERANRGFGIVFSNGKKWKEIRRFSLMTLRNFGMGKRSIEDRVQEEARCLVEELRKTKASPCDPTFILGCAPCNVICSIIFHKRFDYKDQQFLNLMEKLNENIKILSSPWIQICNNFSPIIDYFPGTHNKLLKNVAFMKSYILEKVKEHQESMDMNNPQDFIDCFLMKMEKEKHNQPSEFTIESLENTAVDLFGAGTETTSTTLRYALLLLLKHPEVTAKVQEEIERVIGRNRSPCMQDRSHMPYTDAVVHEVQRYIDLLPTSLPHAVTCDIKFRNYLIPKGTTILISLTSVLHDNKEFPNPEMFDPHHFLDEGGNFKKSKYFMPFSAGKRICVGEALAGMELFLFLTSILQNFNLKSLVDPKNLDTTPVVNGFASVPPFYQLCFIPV
CYP2C19 inhib = inhibitors of human CYP2C19 | P33261 | CYP2C19 Supersomes, luciferin-H EGE luminescence, 30 min | inhibition, % at 5 µM | 96,000 tested, 21% active;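 active means CYP2C19 inhibition above a set limit at 5 µM in the primary screen, cut at about 50% in these data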;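 further: plate controls were negative control wells for no effect and 2.5 mM tranylcypromine positive control for full effect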
CYP2C9 inh = human CYP2C9 inhibition; P11712; CYP2C9 Supersomes, luciferin-H conversion, luminescence; inhibition, % at 5 µM; 96,000 tested, 20% active; AID 777;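 active means blocking of liver enzyme CYP2C9 beyond about 50% at 5 µM, limit read from the data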
The depositor's hits bear a star.

Screening Cc1cc(C(=O)CSc2nnc(-c3cccc(F)c3)n2N)c(C)n1Cc1ccc2c(c1)OCO2 returned Cav3 T inh -2.4, CYP2C19 activ 0.6, CYP2C9 activ 0.6, CYP2C19 inhib 40 and CYP2C9 inh 43.
`COc1ccccc1N1CCN(C(=O)c2ccc(C(C)(C)C)cc2)CC1` gave Cav3 T inh -5*, CYP2C19 activ 0.2, CYP2C9 activ 0.1, CYP2C19 inhib 75* and CYP2C9 inh 91*.
Screening CCn1cc(-c2cc(C(F)(F)F)n3nc(C(=O)O)cc3n2)c(C)n1 returned Cav3 T inh 0.87, CYP2C19 activ 1, CYP2C9 activ 0.9, CYP2C19 inhib -4 and CYP2C9 inh 10.
CC(=O)c1c(C(C)=O)c(C)n(-c2ccc(C(=O)O)cc2)c1C was read as Cav3 T inh 0.75, CYP2C19 activ 1, CYP2C9 activ 1, CYP2C19 inhib 2 and CYP2C9 inh -1.
Screening CC(C)(C)S(=O)(=O)c1ccc(S(=O)(=O)C(C)(C)C)s1 returned Cav3 T inh 0.35.
`O=C(c1cccs1)n1cc(C(=S)N2CCOCC2)c2ccccc21` gave Cav3 T inh -3.5, CYP2C19 activ 0.3, CYP2C9 activ 0.9, CYP2C19 inhib 68* and CYP2C9 inh 12.
For Cc1cccc(CCNC(=O)C2CCC(=O)N2Cc2ccc(F)cc2)c1 (configuration not stated) the results were Cav3 T inh -0.21, CYP2C19 activ 0.8, CYP2C9 activ 0.8, CYP2C19 inhib 15 and CYP2C9 inh 22.
Screening Cc1ccc2c(C)c(C(=O)Nc3cccnc3)oc2c1 returned Cav3 T inh -3.7, CYP2C19 activ 0.5, CYP2C9 activ 0.5, CYP2C19 inhib 49 and CYP2C9 inh 52*.
Screening N#CCC(CNc1ncc(C(F)(F)F)cc1Cl)OC(=O)c1cccc([N+](=O)[O-])c1 (configuration not stated) returned Cav3 T inh -2.5, CYP2C19 activ 0, CYP2C9 activ 0.3, CYP2C19 inhib 96* and CYP2C9 inh 68*.
Screening CCN(CC)C(=O)CCCOc1ccc(Cl)cc1Cl returned Cav3 T inh -2.2, CYP2C19 activ 0, CYP2C9 activ 0.8, CYP2C19 inhib 97* and CYP2C9 inh 21.
`N#CC1(c2ccccc2)CCCN1C(=O)c1ccco1` (configuration not stated) gave Cav3 T inh 0.57, CYP2C19 activ 0.9, CYP2C9 activ 0.9, CYP2C19 inhib 10 and CYP2C9 inh 8.
Screening COc1ccccc1NC(=O)NC1(C(=O)N2CCCCCC2)CCCCC1 returned Cav3 T inh -0.95.
O=C(/N=C1\NC(=O)C(F)(C(F)(F)F)S1)NC1CCCCC1 (configuration not stated) was read as CYP2C19 activ 0.9, CYP2C9 activ 0.1, CYP2C19 inhib 7 and CYP2C9 inh 85*.
`COC(=O)C(Cc1ccccc1)NS(=O)(=O)c1ccc(F)cc1Br` (configuration not stated) gave Cav3 T inh -0.2.
Screening CCOC(=O)C1(C)/C(=N/Nc2ccccc2Cl)C(=O)C(=O)N1c1ccccc1 (configuration not stated) returned Cav3 T inh -4.9*, CYP2C19 activ 1, CYP2C9 activ 0.9, CYP2C19 inhib 4 and CYP2C9 inh 6.
Screening CCCCOc1ccc(S(=O)(=O)Nc2cccnc2)cc1 returned Cav3 T inh -1.4, CYP2C19 activ 0.4, CYP2C9 activ 0.1, CYP2C19 inhib 61* and CYP2C9 inh 89*.
Screening CC[C@H](C)[C@@H](C(=O)N1CCNCC1)n1cc([C@@H](N)CO)nn1 returned Cav3 T inh 0.072.
Cc1nc2sc(C(c3ccco3)N3CCN(c4ccccc4F)CC3)c(O)n2n1 (configuration not stated) was read as Cav3 T inh -0.21, CYP2C19 activ 0.1, CYP2C9 activ 0.3, CYP2C19 inhib 92* and CYP2C9 inh 69*.
`Cc1ccccc1Nc1nc(-c2sc(NC(=O)c3ccc([N+](=O)[O-])cc3)nc2C)cs1` gave Cav3 T inh -0.34, CYP2C19 activ 0.5, CYP2C9 activ 0.6, CYP2C19 inhib 52* and CYP2C9 inh 44.
For COc1ccc(S(=O)(=O)NCC(c2cccnc2)N2CCN(c3ccccc3)CC2)cc1C (configuration not stated) the results were CYP2C19 activ 0.3, CYP2C9 activ 0.1, CYP2C19 inhib 73* and CYP2C9 inh 86*.
CCn1c(SCC(=O)NCC2CCCO2)nnc1-c1c[nH]c2ccccc12 (configuration not stated) was read as Cav3 T inh -1, CYP2C19 activ 0.9, CYP2C9 activ 1.6, CYP2C19 inhib 12 and CYP2C9 inh -59.
`CCOc1ccc(NC(=O)CSc2nc3c(c(=O)n2C)SC(C)C3)cc1` (configuration not stated) gave Cav3 T inh 0.089, CYP2C19 activ 0.9, CYP2C9 activ 0.5, CYP2C19 inhib 11 and CYP2C9 inh 47.
Screening O=c1c2ccccc2[nH]c(=S)n1Cc1cccnc1 returned Cav3 T inh -0.17, CYP2C19 activ 0.2, CYP2C9 activ 0.7, CYP2C19 inhib 82* and CYP2C9 inh 32.
Cc1ccc(C(CC(=O)NCc2ccco2)c2ccc(OC(C)C)cc2)cc1 (configuration not stated) was read as Cav3 T inh -5.1*.
For Fc1ccccc1CSc1nnc(Cn2cnc3ccccc32)n1-c1ccccc1 the results were Cav3 T inh -1.1, CYP2C19 activ 0.2, CYP2C9 activ 0.7, CYP2C19 inhib 83* and CYP2C9 inh 32.
For Cc1c(CC(=O)O)c(=O)oc2cc(OCc3nn[nH]n3)ccc12 the results were Cav3 T inh -0.87, CYP2C19 activ 1.1, CYP2C9 activ 1, CYP2C19 inhib -12 and CYP2C9 inh -2.
Screening O=C(c1cc(-c2ccccn2)nc2ccc(Br)cc12)N1CCc2ccccc2C1 returned CYP2C19 activ 0.1, CYP2C9 activ 0.1, CYP2C19 inhib 87* and CYP2C9 inh 89*.
CC(NC(=S)Nc1ccc(F)cc1)C(c1cccs1)N1CCOCC1 (configuration not stated) was read as Cav3 T inh 0.091.
For CN(C1CCCCC1)S(=O)(=O)c1ccc(NC(=O)c2ccc(Br)o2)cc1 the results were Cav3 T inh -3, CYP2C19 activ 0.1, CYP2C9 activ 0, CYP2C19 inhib 94* and CYP2C9 inh 98*.
Screening O=C(c1ccco1)N1CCN(c2ccc(Cl)c(Cl)c2)CC1 returned Cav3 T inh -4.1*.
`CCC1Oc2ccccc2N(CC(=O)NCCC2=CCCCC2)C1=O` (configuration not stated) gave Cav3 T inh -2.3, CYP2C19 activ 0.1, CYP2C9 activ 0.6, CYP2C19 inhib 89* and CYP2C9 inh 41.
